Each structure is given as a SMILES string. Inconclusive results are not listed. Entries that show only a call come without a potency. Active and inactive are the calls of the source. The call rests on the fitted dose curve; in most records, active means well fitted inhibition curve with a large enough effect; inconclusive means small, poorly fitted or top-dose-only effect; inactive means no such curve, though single readings can be large or run the other way.
Potency means the concentration at half of the fitted maximal effect.

The assay relates to Zika virus NS2B-NS3 protease (linked construct). Nature of the assay: Primary screen NINDS Rhodamine qHTS for Zika virus inhibitors (AID 1347160). Further: nearly all actives have a fitted effect of over 55% in size. As to conditions: purified NS2B-NS3 protease, Rhodamine110 substrate fluorescence; series mostly up to 57.1 µM. The procedure, abridged:
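Percent inhibition, normalized to uninhibited and enzyme-free controls, is fitted to a 4-parameter Hill equation. Fluorescence change comes from a 15-min cleavage of 1.5 microM bis-peptide Rhodamine110 substrate by 25 nM linked NS2B-NS3 at room temperature.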
For orientation: Quantitative high-throughput screening tests each substance at several concentrations.
For the compound `C=C(C(=O)O)C1CC2=C(C)CCCC2(C)C[C@@H]1O` (stereo not given in full), the Potency entry was “inactive”.

Consider `CCC(C)C(=O)OC1CC(O)C23C4OCC5(C(O)CC2C1(C)C(O)O4)C3C(=O)C(O)C1(C)C(O)(c2ccoc2)CC2OC251` (stereo not given), for which the Potency entry is “inactive”.

As to `COC(=O)C(C)C1CCC2(C)C(=O)C=CC(C)(O)C2C1O` (stereo not given), the Potency result is “inactive”.

Turning to `C=C(C(=O)O)C1CCC2(C)CCCC(C)(O)C2C1` (stereo not given), the Potency result is “inactive”.

`C(#Cc1nc2ncccc2nc1OCCN1CCCC1)c1ccccc1`: the Potency entry is “inactive”.

As for `O=C(OCC1=CC(O)C2C=CO[C@@H](O[C@@H]3O[C@H](CO)[C@@H](O)[C@H](O)[C@H]3O)C12)c1ccccc1` (stereo not given in full), the Potency result was “inactive”.

For `C/C(=C/CO)CC[C@@H]1[C@@](C)(O)CCC2C(C)(C)CCC[C@]21C` (stereo not given in full), the Potency entry was “inactive”.

In the case of `CCc1cccc(CC)c1NC(=O)c1nn(C)c2c1CCc1cnc(Nc3ccc(C(=O)NC4CCN(C)CC4)cc3OC(F)(F)F)nc1-2`, the Potency entry was “inactive”.

`C=C1CCC2C(C)(C(=O)O)CCCC2(C)C1CC/C(=C\CO)CO` (stereo not given): the Potency entry is “inactive”.

Take `CC(C)[C@@H]1C(=O)N(S(C)(=O)=O)[C@@H]2CCN(C(=O)/C=C/CN3CCCCC3)[C@H]21`: the Potency entry is “inactive”.

For `COc1ccc(/C=C/C(=O)O[C@H]2[C@H](O[C@H]3[C@@H]4C=CO[C@@H](O[C@@H]5O[C@H](CO)[C@@H](O)[C@H](O)[C@H]5O)[C@@H]4[C@@]4(CO)O[C@@H]34)O[C@@H](C)[C@H](O)[C@H]2OC(C)=O)cc1`, the Potency result is “inactive”.

Take `CC1(O)CC(O)C2(O)C=COC(O[C@@H]3O[C@H](CO)[C@@H](O)[C@H](O)[C@H]3O)C12` (stereo not given in full): the Potency result was “inactive”.

Turning to `CCC[C@@H]1O[C@@H]2C[C@H]3[C@@H]4CCC5=CC(=O)C=C[C@]5(C)[C@H]4[C@@H](O)C[C@]3(C)[C@]2(C(=O)CO)O1`, the Potency entry is “inactive”.

`CC[C@H](CO)Nc1nc(NCc2ccc(-c3ccccn3)cc2)c2ncn(C(C)C)c2n1`: the Potency entry is “inactive”.

As for `Nc1ncnc2c1nc(N)n2[C@@H]1O[C@H](CO)[C@@H](O)[C@H]1O`, the Potency entry was “inactive”.

For `Cc1cnc(NC(=O)Nc2cc(Br)c(C)cc2OCC2CNCCO2)cn1` (stereo not given), the Potency result is “inactive”.

For the compound `O=C(/C=C\n1cnc(-c2cc(C(F)(F)F)cc(C(F)(F)F)c2)n1)N1CC(F)(F)C1`, the Potency result is “inactive”.

On to `CC(=O)O[C@H]1CC[C@@]2(C)C(CC[C@@H](C)[C@]23Cc2c(O)cc4c(c2O3)CN([C@@H](CCC(=O)O)C(=O)O)C4=O)C1(C)C` (stereo not given in full), for which the Potency result is “inactive”.

`Cc1cccc(/C=N/Nc2cc(N3CCOCC3)n3nc(-c4ccncc4)cc3n2)c1`: the Potency entry is “inactive”.

As for `CC1(C)CCCC2(C)C(CO)C(CO)=CCC12` (stereo not given), the Potency result is “inactive”.

For the compound `CC1CCC2(C(=O)O)CCC3(C)C(=CCC4C5(C)CCC(O)C(C)(CO)C5CCC43C)C2C1(C)O` (stereo not given), the Potency entry was “inactive”.

Consider `OC[C@H]1O[C@@H](Oc2ccccc2)[C@H](O)[C@@H](O)[C@@H]1O`, for which the Potency entry is “inactive”.

Turning to `CC(C)=CCC/C(C)=C/CO[C@@H]1O[C@H](CO)[C@@H](OC(=O)/C=C/c2ccc(O)cc2)[C@H](O[C@@H]2O[C@@H](C)[C@H](O)[C@@H](O)[C@H]2O)[C@H]1O`, the Potency entry is “inactive”.

Regarding `Cc1cc(-c2cc(O)ccc2Cl)cc2nnc(Nc3ccc(OCCN4CCCC4)cc3)nc12`, the Potency entry is “inactive”.

In the case of `C[C@@H]1CC[C@]2(C(=O)O)CC[C@]3(C)C(=CCC4[C@@]5(C)C[C@@H](O)[C@H](O)[C@@](C)(CO)C5CC[C@]43C)C2[C@]1(C)O` (stereo not given in full), the Potency result is “inactive”.

In the case of `C[C@@H]1O[C@@H](O[C@H]2[C@H](O[C@H]3[C@H](O[C@H]4CC[C@@]5(C)C(CC[C@]6(C)C5CC=C5[C@@H]7CC(C)(C)C[C@@H](O)[C@]7(C)CC[C@]56C)[C@@]4(C)CO)O[C@H](C(=O)O)[C@@H](O)[C@@H]3O)OC[C@H](O)[C@@H]2O)[C@H](O)[C@H](O)[C@H]1O` (stereo not given in full), the Potency entry was “inactive”.

For `COc1cc2ncnc(Nc3cccc(Cl)c3F)c2cc1OC(=O)N1CCN(C)C[C@H]1C`, the Potency entry is “inactive”.

Take `C=CC1C(OC2OC(CO)C(O)C(O)C2O)OC=C2C(=O)N3C(C(=O)O)Cc4c([nH]c5ccccc45)C3CC21` (stereo not given): the Potency entry was “inactive”.

For `Cc1cc(C)c(CNC(=O)c2cc(-c3ccc(CN4CCOCC4)cc3)cc3c2cnn3C2CCCC2)c(=O)[nH]1`, the Potency entry was “inactive”.

In the case of `Clc1cc2c(NC3CCCC3)nnc(-c3ccncc3)c2cc1Cl`, the Potency result was “inactive”.

With `C/C=C1\[C@H](O[C@@H]2O[C@H](CO)[C@@H](O)[C@H](O)[C@H]2O)OC=C(C(=O)OC)[C@H]1CC(=O)OC[C@H]1O[C@@H](OCCc2ccc(O)cc2)[C@H](O)[C@@H](O)[C@@H]1O`, the Potency entry is “inactive”.

As for `CC1=CCC2C(C)(C)CCC[C@]2(C)[C@@]12CC[C@](C)(CC(=O)O)O2` (stereo not given in full), the Potency entry is “inactive”.

For `CS(=O)(=O)N1CCC(NC(=O)c2[nH]ncc2NC(=O)c2c(Cl)cccc2Cl)CC1`, the Potency result was “inactive”.

Take `O=C(O)C1CN(Cc2ccc(-c3nc4cc(Cc5ccccc5F)ccc4s3)c(F)c2)C1`: the activity change, negative = inhibition was -8.39% [at 10.7 µM] (inactive).

On to `CC1OC(O[C@H]2CC[C@@]3(C)C(CC[C@]4(C)C3CC=C3C5CC(C)(C)CC[C@]5(C(=O)OC5OC(CO)C(OC6OC(COC7OCC(O)C(O)C7O)C(O)C(O)C6O)C(O)C5O)CC[C@]34C)C2(C)C)C(O)C(O)C1OC1OCC(OC2OCC(O)C(O)C2O)C(O)C1O` (stereo not given in full), for which the activity change, negative = inhibition was -22.7% [at 10.7 µM] (inactive).

Turning to `O=C(/C=C\c1ccc(O)cc1)N[C@@H](Cc1ccc(O)cc1)C(=O)O`, the Potency is 12.6 µM (active).

For the compound `CC1=C(CCC(C)O[C@@H]2O[C@H](CO)[C@@H](O)[C@H](O)[C@H]2O)C(C)(C)CCC1=O` (stereo not given in full), the Potency result was “inactive”.

In the case of `CN(C)C/C=C/C(=O)Nc1cccc(C(=O)Nc2cccc(Nc3ncc(Cl)c(-c4c[nH]c5ccccc45)n3)c2)c1`, the Potency entry is “inactive”.

On to `[N-]=[N+]=N[C@]1(CO)O[C@@H](n2ccc(=O)[nH]c2=O)[C@@H](O)[C@@H]1O`, for which the Potency entry is “inactive”.

For the compound `C/C=C(\C)C(=O)O[C@H]1[C@@H](O[C@]2(COC(=O)CC(C)C)O[C@H](COC(=O)C(C)CC)[C@@H](OC(C)=O)[C@@H]2O)O[C@H](COC(C)=O)[C@@H](O)[C@@H]1O` (stereo not given in full), the Potency result was “inactive”.

(Values after PubChem BioAssay (NCATS).)
